# Experimental data published in publication PMC11062922 (Nature Chemical Biology, 2023).
# Read-outs that look alike come from different tables or passages of the source.
# Columns and labels:
# Design in all cases: species or system human, MV4-11 + K-562 + COLO205 + SK-N-BE2 + OVCAR-8
# [1] = test system: CSNK1D; conditions: read-out: apparent Kd, compound concentrations: 100 nM and 1000 nM (sheet 'Samples'), n = 1
# [2] = test system: CSNK1E; conditions: read-out: apparent Kd, compound concentrations: 100 nM and 1000 nM (sheet 'Samples'), n = 1
# [3] = test system: MAPK10; conditions: read-out: apparent Kd, compound concentrations: 100 nM and 1000 nM (sheet 'Samples'), n = 1
# [4] = test system: MAPK9; conditions: read-out: apparent Kd, compound concentrations: 100 nM and 1000 nM (sheet 'Samples'), n = 1
# [5] = test system: NQO2; conditions: read-out: apparent Kd; compound concentrations: 100 nM and 1000 nM (sheet 'Samples'), CATDS: 0.189684513322773; n = 1
# [6] = test system: PIK3CD; conditions: read-out: apparent Kd; compound concentrations: 100 nM and 1000 nM (sheet 'Samples'), CATDS: 0.41134743817449698; n = 1
# [7] = test system: MAPK14; conditions: read-out: apparent Kd, compound concentrations: 100 nM and 1000 nM (sheet 'Samples'), n = 1
# [8] = test system: MAPK11; conditions: read-out: apparent Kd; compound concentrations: 100 nM and 1000 nM (sheet 'Samples'), CATDS: 0.18420027460355101; n = 1
# [9] = test system: MAPKAPK2; conditions: read-out: apparent Kd, compound concentrations: 100 nM and 1000 nM (sheet 'Samples'), n = 1
# [10] = test system: NLK; conditions: read-out: apparent Kd; compound concentrations: 100 nM and 1000 nM (sheet 'Samples'), CATDS: 5.8542673875263601E-2; n = 1
# [11] = test system: PRKD2; conditions: read-out: apparent Kd, compound concentrations: 100 nM and 1000 nM (sheet 'Samples'), n = 1
# [12] = test system: PRKD3; conditions: read-out: apparent Kd, compound concentrations: 100 nM and 1000 nM (sheet 'Samples'), n = 1
# [13] = test system: RIPK2; conditions: read-out: apparent Kd, compound concentrations: 100 nM and 1000 nM (sheet 'Samples'), n = 1
# [14] = test system: FN3KRP; conditions: read-out: apparent Kd; compound concentrations: 100 nM and 1000 nM (sheet 'Samples'), CATDS: 4.0325276132441398E-2; n = 1
# [15] = test system: FN3K; conditions: read-out: apparent Kd; compound concentrations: 100 nM and 1000 nM (sheet 'Samples'), CATDS: 3.5729467318233003E-2; n = 1
# [16] = test system: MAPK1; conditions: read-out: apparent Kd; compound concentrations: 100 nM and 1000 nM (sheet 'Samples'), CATDS: 3.8538636035205603E-2; n = 1
# [17] = test system: MAPK8; conditions: read-out: apparent Kd; compound concentrations: 100 nM and 1000 nM (sheet 'Samples'), CATDS: 4.79247089655142E-2; n = 1
# [18] = test system: NUAK2; conditions: read-out: apparent Kd; compound concentrations: 100 nM and 1000 nM (sheet 'Samples'), CATDS: 3.7503176439752997E-2; n = 1
# [19] = test system: PAK6; conditions: read-out: apparent Kd; compound concentrations: 100 nM and 1000 nM (sheet 'Samples'), CATDS: 3.6851014087153897E-2; n = 1
# [20] = test system: PDXK; conditions: read-out: apparent Kd; compound concentrations: 100 nM and 1000 nM (sheet 'Samples'), CATDS: 4.2866477052702801E-2; n = 1
# [21] = test system: PRKD1; conditions: read-out: apparent Kd; compound concentrations: 100 nM and 1000 nM (sheet 'Samples'), CATDS: 5.7643815107824597E-2; n = 1
structure (smiles),measurement,setting,value
CCCCc1nn2ncccc2c1-c1ccnc(NC2CC2)n1 [GW684374X],potency estimated from few doses,[1]; CATDS: 0.183460166751924,702 nM
same,potency estimated from few doses,[2]; CATDS: 0.13214440190412699,1590 nM
same,potency estimated from few doses,[3]; CATDS: 0.138963906660688,1370 nM
same,potency estimated from few doses,[4]; CATDS: 0.12372123914536701,1960 nM
same,potency estimated from few doses,[5],655 nM
same,potency estimated from few doses,[6],178 nM
Fc1ccc(-c2ncn(CCCN3CCOCC3)c2-c2ccncc2)cc1 [SB-210313],potency estimated from few doses,[1]; CATDS: 0.19836678982407999,1230 nM
same,potency estimated from few doses,[2]; CATDS: 0.16080040098047499,2020 nM
same,potency estimated from few doses,[3]; CATDS: 0.188105641093985,1380 nM
same,potency estimated from few doses,[7]; CATDS: 0.26893269490410898,706 nM
same,potency estimated from few doses,[4]; CATDS: 0.212522711291111,1070 nM
C[C@H](O)CNc1cc(-c2[nH]c3cccnc3c2-c2ccc(F)cc2)ccn1.Cl [RO3206145-001],potency estimated from few doses,[1]; CATDS: 0.227277196740168,36.6 nM
same,potency estimated from few doses,[2]; CATDS: 0.13101963616975801,99 nM
same,potency estimated from few doses,[3]; CATDS: 6.3561216633857096E-2,1000 nM
same,potency estimated from few doses,[8],51.5 nM
same,potency estimated from few doses,[7]; CATDS: 0.188780888737105,49.4 nM
same,potency estimated from few doses,[4]; CATDS: 9.6618855435108605E-2,211 nM
same,potency estimated from few doses,[9]; CATDS: 0.128658474948743,103 nM
same,potency estimated from few doses,[10],1550 nM
same,potency estimated from few doses,[11]; CATDS: 5.9855757256393E-2,1370 nM
same,potency estimated from few doses,[12]; CATDS: 5.6713144719272697E-2,1880 nM
same,potency estimated from few doses,[13]; CATDS: 7.7128877949965702E-2,441 nM
CCc1cccc(NC(=O)Nc2ccc(Oc3ccc4nc(NC(=O)OC)[nH]c4c3)cc2)c1 [GW673715X],potency estimated from few doses,[1]; CATDS: 0.27728092810056698,739 nM
same,potency estimated from few doses,[2]; CATDS: 0.214439081495093,1270 nM
same,potency estimated from few doses,[7]; CATDS: 0.234253056752116,1030 nM
same,potency estimated from few doses,[9]; CATDS: 0.28890607877709801,685 nM
Cc1nccc(-c2c(-c3ccc(F)cc3)ncn2CCCN2CCOCC2)n1.Cl [SB-282975-A],potency estimated from few doses,[1]; CATDS: 0.65749239951041605,74.7 nM
same,potency estimated from few doses,[2]; CATDS: 0.24800542383641,505 nM
same,potency estimated from few doses,[7]; CATDS: 0.18964189775036899,1100 nM
same,potency estimated from few doses,[9]; CATDS: 0.19328139808162401,1030 nM
CC(CO)Nc1cc(-c2[nH]c3cccnc3c2-c2ccc(F)cc2)ccn1.Cl (stereo not shown) [RO3202312-001],potency estimated from few doses,[1]; CATDS: 9.2931032054770199E-2,48.2 nM
same,potency estimated from few doses,[2]; CATDS: 6.9907661952316402E-2,115 nM
same,potency estimated from few doses,[14],967 nM
same,potency estimated from few doses,[15],1990 nM
same,potency estimated from few doses,[7]; CATDS: 0.154329578320028,12.1 nM
same,potency estimated from few doses,[16],1240 nM
same,potency estimated from few doses,[17],440 nM
same,potency estimated from few doses,[4]; CATDS: 0.13086781986766799,18.6 nM
same,potency estimated from few doses,[9]; CATDS: 0.22131403995385401,4.81 nM
same,potency estimated from few doses,[18],1450 nM
same,potency estimated from few doses,[19],1620 nM
same,potency estimated from few doses,[20],716 nM
same,potency estimated from few doses,[21],219 nM
same,potency estimated from few doses,[11]; CATDS: 6.6871929523774506E-2,132 nM
same,potency estimated from few doses,[12]; CATDS: 6.6409082952543802E-2,135 nM
same,potency estimated from few doses,[13]; CATDS: 4.9490640044255602E-2,386 nM
